A selection: hits, their analogues and other compounds. The true share with any hit is near 5.2%.
A3G deaminase = blocks human APOBEC3G single-stranded DNA deamination | AID 493012 | recombinant A3G, ssDNA deamination FAM/TAMRA fluorescence | Q9HC16 | hit rate 0.28% among 330,000 | inhibition, % at 20 µM;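 active = inhibition of at least 40% at 20 µM, with no more than 30% in the related APOBEC3A deaminase screen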;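 also: plate controls were DMSO wells with A3G for no effect and wells lacking A3G enzyme for full effect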
ALR H2O2 inh = inhibitors of human sulfhydryl oxidase ALR; purified ALR, DTT oxidation, H2O2 HRP-luminol luminescence; inhibition, % (concentration not given with the values); hit rate 3.8% among 290,000; P55789;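 active = mean replicate inhibition above about 79%, with every replicate also reaching it, limit read from the data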
Target sequence (P55789 whole entry, looked up): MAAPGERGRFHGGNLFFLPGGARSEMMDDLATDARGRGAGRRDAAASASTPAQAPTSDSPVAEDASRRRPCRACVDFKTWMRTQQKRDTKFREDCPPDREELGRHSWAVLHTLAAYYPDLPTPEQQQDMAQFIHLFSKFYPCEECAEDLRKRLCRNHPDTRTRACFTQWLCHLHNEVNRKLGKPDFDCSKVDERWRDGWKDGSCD
PfM18AAP inh-1 = PfM18AAP enzyme inhibition. recombinant PfM18AAP, H-Glu-NHMec fluorogenic cleavage. inhibition, % at 7.35 µM. hit rate 1.2% among 290,000. AID 1822;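 active = inhibition above the campaign mean inhibition over all tested compounds plus 3 SD, cut at about 28% in these data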;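 also: 0% = plate median of test compound wells and 100% = 2 mM ZnCl2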
A3A deaminase = blocks human APOBEC3A ssDNA deamination; P31941; recombinant A3A, FAM/TAMRA ssDNA deamination fluorescence; inhibition, % at 20 µM; hit rate 0.41% among 330,000;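 active = at least 40% inhibition at 20 µM here, with at most 30% in a related deaminase screen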;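 also: plate controls were A3A with DMSO for no effect and wells lacking A3A enzyme for full effect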
CR mimetic SO = yeast age-related superoxide inhibition as caloric restriction mimetic | S. cerevisiae aged cells, superoxide DHE fluorescence; stronger effect = lower value | superoxide response (% of plate mean), % at 10 µM | hit rate 0.18% among 330,000;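 active = superoxide response under a set limit, about three screen SD below normal, cut at about 65% in these data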;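 also: yeast aged for seven days with compound at 30 °C before DHE staining; 100% = average MFI of all compound-treated wells on the plate with controls excluded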
NRP1-CendR mod = alters CendR peptide binding to human NRP-1; FAM-RPARPAR peptide binding to NRP-1, fluorescence polarization; inhibition, % at 25 µM; hit rate 0.85% among 360,000; AID 602438;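 active = inhibition or corrected inhibition above about 18%, plus a signal ratio from 0.5 to 1.5, limit read from the data, passing the limit was not always enough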
PfM18AAP inh-2 = PfM18AAP inhibition, confirmation | recombinant PfM18AAP, H-Glu-NHMec fluorogenic cleavage | hit rate 28% among 2,400 | shares compounds with PfM18AAP inh-1 | AID 2170 | inhibition, % at 7.35 µM;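 active = mean inhibition over replicate wells above the hit cutoff set for the earlier primary screen, cut at about 29% in these data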;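 also: 0% = median of test compound wells and 100% = 2 mM ZnCl2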
CTSL1 confirm = Cathepsin L (human) inhibition, confirmation. inhibition, % at 5.96 µM. purified cathepsin L1, Z-Leu-Arg-MCA fluorescence. shares compounds with PfM18AAP inh-1. 2,400 tested, under 10 active;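 active = average inhibition across replicates above the hit cutoff set in the earlier primary screen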;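 also: 0% = median of test compound wells and 100% = Z-Phe-Ala-diazomethylketone 1 µM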
Target sequence (P07711 whole entry, looked up): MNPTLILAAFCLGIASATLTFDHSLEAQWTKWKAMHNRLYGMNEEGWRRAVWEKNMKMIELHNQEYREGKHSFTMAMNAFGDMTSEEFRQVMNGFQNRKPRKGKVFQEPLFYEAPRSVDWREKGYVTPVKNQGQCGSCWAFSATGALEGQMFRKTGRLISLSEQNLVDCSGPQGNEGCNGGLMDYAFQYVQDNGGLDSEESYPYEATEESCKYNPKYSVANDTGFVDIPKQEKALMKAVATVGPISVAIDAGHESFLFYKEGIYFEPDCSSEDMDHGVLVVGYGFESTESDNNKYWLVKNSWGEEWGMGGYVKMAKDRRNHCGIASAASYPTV
Active calls of the source: *; . = no result shown.

SMILES	A3G deaminase	ALR H2O2 inh	PfM18AAP inh-1	A3A deaminase	CR mimetic SO	NRP1-CendR mod	PfM18AAP inh-2	CTSL1 confirm
O=P(O)(CN1CCCCCC1)CN1CCCCCC1	.	.	4	.	.	.	.	.
CC1(C(=O)Nc2ccc3c(c2)OCCO3)CCN1C(=O)C1(c2ccccc2)CC1 (stereo not given)	.	.	.	.	.	1	.	.
S=C(NCCc1ccccc1)Nc1c(Cl)cccc1Cl	5	2	41*	3	88	-6	-4	-5
COc1cc2[nH]c(=O)c(C(=O)NCc3ccccc3Cl)c(O)c2cc1OC	3	1	-4	2	105	-1	.	.
Cc1ccc(C2=Nc3ccccc3SC(c3cccc([N+](=O)[O-])c3)C2)cc1 (stereo not given)	-6	19	33*	-1	99	8	-51	3
O=C(CN1CCN(c2ccc(O)cc2)CC1)N1CCc2ccccc21	30	80*	42*	-4	94	0	1	4
CCn1c(SCC(=O)c2ccc(O)c(O)c2)nnc1-c1ccc(C)cc1	-4	68	43*	2	102	-70	19	-9
COc1cccc(NC(=O)NC2(C(F)(F)F)Oc3ccccc3O2)c1	0	4	67*	0	116	-6	34*	-1
Cc1nnc(-c2ccc(Oc3ccc(Br)cc3)c([N+](=O)[O-])c2)o1	-1	2	33*	4	101	-4	-55	-1
O=C(CCNC(=O)c1ccccc1Cl)NCC(c1ccco1)N1CCCC1 (stereo not given)	-2	2	.	-1	89	-5	.	.
Oc1cccc(C=Nc2cccc3ccccc23)c1O	20	.	50*	0	100	-3	32*	-2
Cc1nnc(N/N=C\c2ccc(-c3ccccc3[N+](=O)[O-])o2)n1N	.	-19	43*	.	102	5	-19	0
COc1cc(/C=N/Nc2ccccc2C(F)(F)F)ccc1O	3	12	39*	8	98	5	-13	0
Cc1cc(N2CCCC2)c(C)cc1C=O	3	.	-9	7	88	-8	.	.
CCCNC(=S)NNC(=O)c1cc(-c2cccnc2)nc2ccccc12	-7	8	10	-5	97	6	.	.
O=[N+]([O-])c1cc2c(cc1/C=N/n1cnnc1)OCO2	-5	-42	39*	2	102	-5	-22	-3
CC(=Nc1ccc(O)cc1)c1sc2ccccc2c1O	-2	-2	55*	-1	82	144	-39	3
O=C(O)c1ccccc1-c1ccccc1C(=O)NNc1ccc([N+](=O)[O-])cc1	6	-20	53*	8	95	-6	22	0
Cc1cccc(-c2nc(Nc3ccc(N4CCOCC4)cc3)c3ccccc3n2)c1	-4	.	4	39	92	-5	.	.
CCc1c(C(=O)OCc2ccccc2)[nH]c(C)c1C	-9	2	-9	-5	113	3	.	.
N#Cc1ccccc1NC(=O)CN1C(=O)NC(Cc2c[nH]c3ccccc23)C1=O (stereo not given)	-4	.	.	-4	108	-12	.	.
O=C(c1c(F)c(F)c(F)c(F)c1F)N1CCN(c2cccc(C(F)(F)F)c2)CC1	-1	.	-7	5	87	-2	.	.
O=C(Nc1cc(Cl)ccc1-n1cncn1)c1cc(F)cc(F)c1	-5	2	.	34	110	-13	.	.
CN(C)c1cccc(NC(=O)Cc2ccc(F)cc2)c1	-3	32	39*	-5	127	-9	-10	1
CN(C)C(CNC(=O)Nc1cccc(Cl)c1)c1cccnc1 (stereo not given)	-9	.	-18	-6	100	14	.	.
SMILES	A3G deaminase	ALR H2O2 inh	PfM18AAP inh-1	A3A deaminase	CR mimetic SO	NRP1-CendR mod	PfM18AAP inh-2	CTSL1 confirm
COC(=O)c1c(-c2cccc(OC)c2)csc1N	-8	.	6	1	103	0	.	.
COc1cc(/C=N/NC(=O)Cc2csc(N3CCOCC3)n2)cc(OC)c1O	4	99*	32*	4	95	3	-37	0
COc1ccc(/C(C)=N/Nc2nc3ccccc3nc2C)cc1OC	2	64	39*	0	88	-9	-21	3
NC(=O)c1c(NC(NC(=O)c2ccco2)C(=O)c2ccc(Cl)cc2)sc2c1CCCC2 (stereo not given)	4	-2	38*	-4	92	-5	-22	1
Cc1cc(C(F)(F)F)cc(NNC(=O)NC(=O)c2c(F)cccc2Cl)n1	-8	.	42*	0	102	-5	-3	6
CC(C)=CC(=O)Nc1ccc(OCc2ccccc2)cc1	-5	-2	-3	0	88	0	.	.
O=C(O)CSc1ncn[nH]1	-7	-2	86*	-5	102	1	98*	-1
O=C1C2C3C=CC(CC3)C2C(=O)N1/N=C/c1ccc(O)c(O)c1 (stereo not given)	0	.	54*	5	91	-11	45*	-1
S=C1NC(c2ccccc2)N2C(=S)NC(c3ccccc3)N12 (stereo not given)	39	98*	38*	-3	91	3	-42	-1
CC(=O)C(C(C)=O)c1c(Cl)c(O)c(O)c2c(C(=O)c3ccccc3)coc12	7	.	55*	-4	97	12	55*	3
Cc1cc(C(=O)Nc2sc3c(c2C#N)CCC3)no1	3	14	7	10	90	-5	.	.
CC1(C)Cc2c(sc3nc(=S)[nH]c(N)c23)CO1	2	-12	32*	-5	104	.	-11	5
Cc1ccc(OCC(=O)N/N=C/c2ccc([N+](=O)[O-])o2)cc1	-6	-20	3	-5	179	-5	.	.
CCOC(=O)CSc1nc2ccccc2c(=O)[nH]1	-6	2	2	-2	100	-4	.	.
Oc1ccc(O)c(Cc2nc3ccccc3[nH]2)c1	-15	10	44*	-3	89	1	71*	-6
CC[C@@H](CCC=C(C)C)C(=O)N(Cc1ccccc1)c1ccccc1	-1	-7	.	-1	113	-3	.	.
CCOc1ccc(S(=O)(=O)Nc2ccc(O)c(Sc3ncn[nH]3)c2)cc1	-7	99*	54*	-4	84	4	27	-2
CC(C)(C)c1cc(NC(=O)c2ccco2)no1	-7	12	-11	-4	96	12	.	.
Cc1ccc(C(=O)Nc2cc(C(C)C)c(O)c(C(C)C)c2)cc1	-6	-2	7	2	87	-25	.	.

Screening data from PubChem.
